Test results taken from the supplement of paper PMC4466140.

B1: unnamed (peptide)
chain: NPLPKEPRLPKRKVA

Molecular target: ScBbc1
Experiment: SPOT peptide array binding signal intensity (averaged, normalized) (arbitrary units (background-subtracted, floor 0; scale differs between SH3 domains)); higher = stronger binding of the SH3 domain to the peptide
In short: (§1)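 Detection of bound protein relied on anti-GST antibody, an HRP anti-mouse secondary and luminol, with imaging and quantification in Genespotter. The bound protein was GST-fused SH3 domains from four yeast species, incubated at 10 μg/ml overnight at 4°C in TBS-based blocking buffer on cellulose membranes carrying synthetic 15-mer peptides with cysteines replaced by serines. Binding signal is normalized, background-subtracted spot intensity averaged over replicates, in arbitrary units that differ between domains.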

Binder	SPOT peptide array binding signal intensity
B1	168

Molecular target: ScBem1-D1
Experiment: as above
In short: as §1

Binder	SPOT peptide array binding signal intensity
B1	12.5

Molecular target: ScBzz1-D1
Experiment: as above
In short: as §1

Binder	SPOT peptide array binding signal intensity
B1	81

Molecular target: ScBzz1-D2
Experiment: as above
In short: as §1

Binder	SPOT peptide array binding signal intensity
B1	56.5

Molecular target: ScCyk3
Experiment: as above
In short: as §1

Binder	SPOT peptide array binding signal intensity
B1	3

Molecular target: ScFus1
Experiment: as above
In short: as §1

Binder	SPOT peptide array binding signal intensity
B1	42

Molecular target: ScHof1
Experiment: as above
In short: as §1

Binder	SPOT peptide array binding signal intensity
B1	1.25

Molecular target: ScHse1
Experiment: as above
In short: as §1

Binder	SPOT peptide array binding signal intensity
B1	337

Molecular target: ScLsb1
Experiment: as above
In short: as §1

Binder	SPOT peptide array binding signal intensity
B1	29.5

Molecular target: ScLsb2
Experiment: as above
In short: as §1

Binder	SPOT peptide array binding signal intensity
B1	≤ 0

Molecular target: ScLsb3
Experiment: as above
In short: as §1

Binder	SPOT peptide array binding signal intensity
B1	3820

Molecular target: ScLsb4
Experiment: as above
In short: as §1

Binder	SPOT peptide array binding signal intensity
B1	1350

Molecular target: ScMyo3
Experiment: as above
In short: as §1

Binder	SPOT peptide array binding signal intensity
B1	≤ 0

Molecular target: ScMyo5
Experiment: as above
In short: as §1

Binder	SPOT peptide array binding signal intensity
B1	≤ 0

Molecular target: ScNbp2
Experiment: as above
In short: as §1

Binder	SPOT peptide array binding signal intensity
B1	41

Molecular target: ScPex13
Experiment: as above
In short: as §1

Binder	SPOT peptide array binding signal intensity
B1	58.2

Molecular target: ScRvs167
Experiment: as above
In short: as §1

Binder	SPOT peptide array binding signal intensity
B1	1460

Molecular target: ScSho1
Experiment: as above
In short: as §1

Binder	SPOT peptide array binding signal intensity
B1	286

Molecular target: ScSla1-D1-D2
Experiment: as above
In short: as §1

Binder	SPOT peptide array binding signal intensity
B1	546

Molecular target: ScSla1-D3
Experiment: as above
In short: as §1

Binder	SPOT peptide array binding signal intensity
B1	4.5

Molecular target: SpAbp1-D1
Experiment: as above
In short: as §1

Binder	SPOT peptide array binding signal intensity
B1	86

Molecular target: SpBbc1
Experiment: as above
In short: as §1

Binder	SPOT peptide array binding signal intensity
B1	4.25

Molecular target: SpBzz1-D1
Experiment: as above
In short: as §1

Binder	SPOT peptide array binding signal intensity
B1	356

Molecular target: SpBzz1-D2
Experiment: as above
In short: as §1

Binder	SPOT peptide array binding signal intensity
B1	2.5

Molecular target: SpCyk3
Experiment: as above
In short: as §1

Binder	SPOT peptide array binding signal intensity
B1	≤ 0

Molecular target: SpHof1
Experiment: as above
In short: as §1

Binder	SPOT peptide array binding signal intensity
B1	120

Molecular target: SpHof1-2
Experiment: as above
In short: as §1

Binder	SPOT peptide array binding signal intensity
B1	262

Molecular target: SpHof1-3
Experiment: as above
In short: as §1

Binder	SPOT peptide array binding signal intensity
B1	464

Molecular target: SpHse1
Experiment: as above
In short: as §1

Binder	SPOT peptide array binding signal intensity
B1	198

Molecular target: SpLsb1
Experiment: as above
In short: as §1

Binder	SPOT peptide array binding signal intensity
B1	16

Molecular target: SpLsb4
Experiment: as above
In short: as §1

Binder	SPOT peptide array binding signal intensity
B1	7280

Molecular target: SpMyo1
Experiment: as above
In short: as §1

Binder	SPOT peptide array binding signal intensity
B1	≤ 0

Molecular target: SpNbp2
Experiment: as above
In short: as §1

Binder	SPOT peptide array binding signal intensity
B1	27

Molecular target: SpPex13
Experiment: as above
In short: as §1

Binder	SPOT peptide array binding signal intensity
B1	15

Molecular target: SpRvs167
Experiment: as above
In short: as §1

Binder	SPOT peptide array binding signal intensity
B1	1700

Molecular target: SpSla1-D1-D2
Experiment: as above
In short: as §1

Binder	SPOT peptide array binding signal intensity
B1	≤ 0

Molecular target: SpSla1-D3
Experiment: as above
In short: as §1

Binder	SPOT peptide array binding signal intensity
B1	15
